Here are results for 109 molecules from PubChem BioAssay AID488922 (Johns Hopkins Ion Channel Center, 2010).

The whole screen tested about 310,000 compounds, of which about 3,800 (1.2%) were called active.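 Rule for the calls: active = ratio B-score over 3 SD below the library mean, with starting fluorescence within 5 SD of its mean; inactive = the rest, inconclusive results apart.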 The entries come from a sample that favours actives as a whole.

The target in this test is Potassium channel subfamily K member 9 (Homo sapiens) (UniProt Q9NPC2). The experiment in a line: KCNK9 potassium channel inhibitors, primary screen, HEK293 cells, thallium flux (AID 488922).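 For B-score: negative B-score means less thallium flux so channel inhibition.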 The following applies: HEK293 KCNK9, FluxOR thallium flux fluorescence, at 10 µM; active compounds read low.
Sequence of Potassium channel subfamily K member 9 (Homo sapiens) (Q9NPC2 whole entry, looked up): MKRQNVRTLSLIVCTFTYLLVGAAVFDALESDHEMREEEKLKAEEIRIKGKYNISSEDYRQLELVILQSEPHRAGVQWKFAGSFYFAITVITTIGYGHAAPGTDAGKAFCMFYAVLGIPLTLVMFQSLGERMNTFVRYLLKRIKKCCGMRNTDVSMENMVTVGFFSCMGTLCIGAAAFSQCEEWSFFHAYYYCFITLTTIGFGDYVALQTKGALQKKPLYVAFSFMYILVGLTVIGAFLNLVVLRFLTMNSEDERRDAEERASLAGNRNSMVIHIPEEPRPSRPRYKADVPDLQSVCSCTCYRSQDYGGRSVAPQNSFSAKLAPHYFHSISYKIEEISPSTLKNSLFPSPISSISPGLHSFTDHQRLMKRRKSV
Consider `O=[N+]([O-])/C=C/c1ccc2c(ccn2Cc2ccccc2)c1`, for which the B-score was -9.63 (active).
Turning to `O=C(C[C@H]1C(=O)N(c2ccc(F)c(F)c2)C[C@@H]1Cc1ccccc1)Nc1ccccc1`, the B-score was -12.2 (active).
As for `COc1ccc(-c2n[nH]c(C)c2-c2ccccc2OC)c(O)c1`, the B-score result is “inactive”.
Regarding `CCOc1ccc(NC(=O)N(CCC(C)C)C(C)c2ccco2)cc1` (centres undefined), the B-score is -7.13 (active).
Consider `COc1ccc(-n2c(=O)[nH]c3cc(C(=O)NCCc4ccc(OC)c(OC)c4)ccc3c2=O)c(OC)c1`, for which the B-score entry is “inactive”.
As to `Cc1cc(C)cc(Oc2c(C(F)(F)F)oc3cc(OCC(=O)O)ccc3c2=O)c1`, the B-score entry was “inactive”.
Then `CN1CCN(CC#CCC2(O)c3ccccc3-c3ccccc32)CC1`, with “inactive”; and `O=C(c1ccc(F)cc1)N1CCC(C(=O)N2CCN(S(=O)(=O)c3ccccc3Br)CC2)CC1`, with “inactive”.
On to `CCC(C)C(=O)Nc1ccccc1N1CCN(c2ccc(F)cc2)CC1` (centres undefined), for which the B-score result was “inactive”.
Then `CCCn1c(=N)n(CC(=O)c2ccc(Cl)c(Cl)c2)c2ccccc21`, with -7.8 (active); and `Cc1ccc(CNC(=O)CCS(=O)(=O)c2ccc3c(c2)CC(C)N3C(=O)C2CC2)o1` (centres undefined), with “inactive”; and `COc1ccc(N(CCC#N)S(=O)(=O)c2ccc(Cl)cc2)cc1`, with “inactive”.
In the case of `COc1ccc(-c2nc3n(c(=O)c2C#N)CCS3)c(OC)c1`, the B-score entry is “inactive”.
Consider `O=C(COC(=O)c1ccccc1SCC(=O)NC1CCCCC1)NC1CCCCC1`, for which the B-score entry was “inactive”.
Take `COc1ccc(OCC(=O)Nc2ccc(NC(=O)c3ccco3)c(C)c2)cc1`: the B-score result was “inactive”.
For the molecule `COc1ccccc1NC(=O)C1=C(C)Nc2nc3ccccc3n2C1c1cccs1` (centres undefined), the B-score entry was “inactive”.
Regarding `CC1Cc2ccccc2N1S(=O)(=O)c1ccc(Cl)nc1` (centres undefined), the B-score entry is “inactive”.
In the case of `Cc1ccnc(SCCn2c(N(C)Cc3ccccc3)nc3c2c(=O)n(C)c(=O)n3C)n1`, the B-score result was “inactive”.
The same measure for `CN(C)S(=O)(=O)c1cccc(NC(=O)COC(=O)C2(c3ccccc3F)CCCC2)c1`: “inactive”; for `CCOC(=O)c1sc(=S)n2c1[nH]c(=O)c1ccc(C(=O)OC)cc12`: “inactive”; for `CN(C)c1ccc(C(CNC(=O)c2ccc(F)cc2)c2c[nH]c3ccccc23)cc1` (centres undefined): -13 (active).
Turning to `Cc1c(OC(C)C(=O)N[C@@H](Cc2ccccc2)C(=O)O)ccc2c3c(c(=O)oc12)CCCC3` (some centres undefined), the B-score result was “inactive”.
Consider `COCCNc1ncnc2c1nc1n2CCCC1`, for which the B-score entry is “inactive”.
For the molecule `CCCCCCCC1(C)NC(=O)N(CC(=O)Nc2cc(C)on2)C1=O` (centres undefined), the B-score result was “inactive”.
Take `CCc1ccc(N(CC)c2ncnc3nc[nH]c23)cc1`: the B-score entry was “inactive”.
`O=C(CCC1CCCC1)N=C1SC2CS(=O)(=O)CC2N1Cc1ccccc1` (centres undefined): the B-score entry was “inactive”.
In the case of `O=C(NCC(=O)N1CCCC(C(F)(F)F)C1)c1ccccc1F` (centres undefined), the B-score entry is “inactive”.
The same measure for `O=C(c1cccc(S(=O)(=O)N2CCCC2)c1)N(Cc1ccco1)C1CCS(=O)(=O)C1` (centres undefined): “inactive”; for `Cc1csc(=Nc2ccccc2)n1CCO`: “inactive”.
With `O=C(CN1CCCCCC1)Nc1ccc(S(=O)(=O)N2CCCCC2)cc1`, the B-score entry is “inactive”.
For the molecule `CCCCCCCCCCOC(=O)Cn1c(COc2ccc(C)cc2)[n+](C)c2ccccc21`, the B-score is -11.4 (active).
In the case of `CCOC(=O)CSC1=C(C#N)C(c2ccco2)C(C(=O)OCc2ccccc2)=C(C)N1` (centres undefined), the B-score is -7.3 (active).
With `O=C(CN1C(=O)S/C(=C\c2ccccc2F)C1=O)NCCCn1ccnc1`, the B-score entry is “inactive”.
With `C=CCn1c(SCC(=O)c2c(N)n(C)c(=O)n(C)c2=O)nc2sc(CC)cc2c1=O`, the B-score result is “inactive”.
On to `CC1CC(C)CN(S(=O)(=O)c2cccc3nonc23)C1` (centres undefined), for which the B-score result is “inactive”.
Then `CCOC(=O)c1ccc(NC(=O)Cc2cccs2)cc1`, with “inactive”; and `COc1cc(-c2n[nH]c(=S)n2Cc2ccccc2)cc(OC)c1OC`, with “inactive”; and `COc1cccc(-c2nn(C)c3sc(C(=O)N4CCN(c5ccccc5)CC4)cc23)c1`, with -9.93 (active).
On to `CCOC(=O)[C@H]1[C@H]2COc3cc(OC)ccc3[C@@H]2N2C(=O)N(c3ccc(Br)cc3)C(=O)[C@@]12C`, for which the B-score entry was “inactive”.
On to `COc1ccc(C)cc1NC(=O)NCCCCc1ccccc1`, for which the B-score result was “inactive”.
For the molecule `COc1cccc(-c2cc3nc4c(c(N5CCC6(CC5)OCCO6)n3n2)CCCC4)c1`, the B-score was -9.24 (active).
As to `Cn1ncc2c(N3CCCCC3)nc(NCCCO)nc21`, the B-score entry was “inactive”.
As for `O=C(NCC1CCCO1)c1cc2c([nH]c3ccccc32)c(-c2ccc(F)cc2)n1` (centres undefined), the B-score result is “inactive”.
With `O=C(NCc1ccco1)c1ccc(NS(=O)(=O)c2cccc([N+](=O)[O-])c2)cc1`, the B-score is -8.56 (active).
The same measure for `Cc1cccc(C)c1NC(=O)c1ccc(CN2CCc3ccccc3C2)cc1`: “inactive”; for `C=C1CCN([C@H](C(=O)NCc2cc(OC)c(OC)c(OC)c2)C(C)C)S(=O)(=O)c2ccccc21`: “inactive”; for `Cc1ccc(NS(=O)(=O)c2ccc(-c3coc(C)n3)cc2)c(C)c1`: “inactive”.
On to `C=CCNC(=O)COC(=O)c1ccccc1C(=O)N(C)C1CCCCC1`, for which the B-score was -6.84 (active).
In the case of `Cc1cc2ccccn2c1C(=O)c1cccc(F)c1`, the B-score is -13.4 (active).
Consider `O=C(CN1C(=O)c2ccccc2C1=O)NCc1ccc(C(=O)O)cc1`, for which the B-score entry is “inactive”.
Take `Cc1cc(C=O)c(C)n1-c1ccc(NC2CCCCC2)c([N+](=O)[O-])c1`: the B-score is -24.9 (active).
Take `O=C1c2ccccc2S(=O)(=O)N1Cc1c(F)cccc1Cl`: the B-score result is “inactive”.
Then `CCC1CCCCN1C(=O)Nc1cccc(NC(=O)N2CCCCC2CC)c1` (centres undefined), with -7.72 (active).
The same measure for `Cc1ccc(CN(N=Nc2nonc2N)c2nonc2N)c(C)c1`: -10.2 (active); for `CCn1c(Cc2cccs2)nnc1SCC(=O)c1ccc(C)cc1`: “inactive”; for `Cc1ccc(Cn2cc(C(=O)NN)c(=O)c3ccc(F)cc32)cc1`: “inactive”.
`Cc1ccc(N2CC(C(=O)Nc3ccc(S(=O)(=O)N4CCCC4)cc3)CC2=O)cc1C` (centres undefined): the B-score entry was “inactive”.
Consider `CSc1cccc(NC(=S)N(C(C)C)C(C)c2ccccn2)c1` (centres undefined), for which the B-score was -17.5 (active).
Turning to `O=C(CNC(=O)c1ccc(F)cc1)c1ccccc1`, the B-score entry is “inactive”.
Turning to `CC(C)(C)OC(=O)NNc1c2ccccc2nc2ccccc12`, the B-score result was “inactive”.
On to `O=C(Nc1ccc2c(c1)OCCO2)C(c1ccc(F)cc1)N1CCCCC1` (centres undefined), for which the B-score result is “inactive”.
As to `CN(CC(=O)Nc1cccc(F)c1)C(=O)C1=COCCO1`, the B-score result is “inactive”.
With `CN(Cc1ccccc1)C(=O)COC(=O)c1ccccc1Nc1ccccc1`, the B-score entry was “inactive”.
Turning to `CC1CCCN(CC(=O)Nc2cc(Cl)ccc2Oc2ccccc2)C1` (centres undefined), the B-score result was “inactive”.
For the molecule `CCCC(c1nnnn1C(C)(C)C)N1CCN(Cc2ccccc2)CC1` (centres undefined), the B-score result is “inactive”.
As to `CC(=O)Nc1ccc(NC(=O)CN2C(=O)COc3ccc(S(=O)(=O)N4CCCCC4)cc32)cc1`, the B-score result is “inactive”.
The same measure for `O=C(Nn1cnnc1)c1cc(Cl)ccc1Cl`: “inactive”.
Turning to `N#Cc1nc(Cc2cccc3ccccc23)oc1NCc1ccc2c(c1)OCO2`, the B-score was -11.2 (active).
Consider `Cc1cccc(NC(=O)c2sc3nc4c(c(-c5ccco5)c3c2N)CCC4)c1`, for which the B-score is -10.4 (active).
As to `Cc1ccc2nc(C)c3c(c2c1)N(c1ccccc1)CC3`, the B-score entry was “inactive”.
In the case of `CC1=NN(C(=O)c2ccc(Br)cc2)C(O)(c2ccccc2)C1` (centres undefined), the B-score entry is “inactive”.
In the case of `Cc1cc(C)cc(OCC(=O)O/N=C(\N)Cc2ccc([N+](=O)[O-])cc2)c1`, the B-score entry was “inactive”.
On to `COc1ccc(NC(=O)C2CCC(CNC(=O)[C@@H]3Cc4ccccc4CN3)CC2)cc1` (some centres undefined), for which the B-score result was “inactive”.
In the case of `O=C(NNc1c2ccccc2nc2ccccc12)c1cc2ccccc2cc1O`, the B-score was -7.49 (active).
As for `O=C(Nc1ccc(Cl)cc1)C1c2cccc[n+]2CC(=O)N1Cc1ccc2c(c1)OCO2` (centres undefined), the B-score result was “inactive”.
For `Cc1cc(C)c2cc(CN(Cc3nnnn3Cc3ccc(F)cc3)C3CCCC3)c(=O)[nH]c2c1`, the B-score entry is “inactive”.
Regarding `COC(=O)c1sccc1NC(=O)c1cc(OC)c(OC)c(OC)c1`, the B-score result was “inactive”.
On to `Cc1cccc(N2CCN(C(c3ccc(N(C)C)cc3)c3nnnn3C(C)(C)C)CC2)c1C` (centres undefined), for which the B-score is -7.3 (active).
Regarding `C[n+]1cc(-c2ccccc2)oc1-c1ccccc1`, the B-score result is “inactive”.
The same measure for `COc1ccc(C2(CNC(=O)C(c3ccccc3)c3ccccc3)CCOCC2)cc1OC`: “inactive”; for `O=C(COc1ccc2ccccc2c1)N1CCN(C(=O)c2cccs2)CC1`: “inactive”; for `O=C(C1CC1)N1CCN=C1SCc1ccc(Cl)cc1`: “inactive”.
As for `O=[N+]([O-])c1c(NCCO)cc(Sc2nc3ccccc3s2)c2nonc12`, the B-score result was “inactive”.
Take `CCOc1ncccc1C(=O)OCC(=O)NC1CC1`: the B-score entry was “inactive”.
As to `O=C(N/C(=C\c1ccc(O)cc1)C(=O)N1CCCCC1)c1ccccc1`, the B-score result is “inactive”.
Regarding `NC(=O)c1ccc(NC(=O)COC(=O)c2c3c(nc4ccccc24)/C(=C\c2ccc4c(c2)OCO4)CCC3)cc1`, the B-score entry was “inactive”.
With `O=C(/C=C/c1ccc([N+](=O)[O-])cc1)NCCSCc1ccco1`, the B-score result is “inactive”.
The same measure for `COc1cc(/C=C/C(=O)O)cc(S(=O)(=O)Nc2ccccc2C(=O)NCCc2ccccc2)c1OC`: “inactive”; for `Cc1ccc2oc(C(=O)N3CCN(C)C[C@@H]3C(C)C)c(C)c2c1`: “inactive”.
`COc1ccccc1OCC(=O)O/N=C(\N)c1ccccn1`: the B-score entry is “inactive”.
`Cc1cccc(N2CCN(C(c3ccccc3)c3nnnn3CC3CCCO3)CC2)c1C` (centres undefined): the B-score result is “inactive”.
Then `CC1CCCCC1NC(=O)COC(=O)Cc1ccc(Br)cc1` (centres undefined), with “inactive”; and `Fc1cccc(Cl)c1CSc1ccc(-c2ccco2)nn1`, with -14.1 (active); and `O=C(CSc1ncn[nH]1)NCc1ccc2c(c1)OCO2`, with “inactive”.
For the molecule `Cc1ccc(NS(=O)(=O)c2ccc(-c3ccc(=O)[nH]n3)o2)c(C)c1`, the B-score entry was “inactive”.
As for `Cc1cc(Cl)ccc1OCc1nc(-c2ccncc2)no1`, the B-score entry was “inactive”.
As for `O=C(CSc1nc(-c2ccccc2)cs1)Nc1cccc([N+](=O)[O-])c1`, the B-score was -7.08 (active).
Turning to `COc1ccc(-c2nc3cc([N+](=O)[O-])ccc3o2)cc1OC`, the B-score entry was “inactive”.
As to `O=C(NCc1ccccc1)c1onc(CSc2ccncc2)c1C(=O)NCc1ccccc1`, the B-score result was “inactive”.
In the case of `Clc1ccc(-c2ncc3ccccn23)c(Cl)c1`, the B-score result was “inactive”.
For the molecule `CCOc1ccc(NS(=O)(=O)c2ccc(C(=O)NC3CCN(Cc4ccccc4)CC3)cc2)cc1`, the B-score entry was “inactive”.
Then `Cc1c(C(=O)Nc2ccccn2)oc2ccc(Br)cc12`, with -9.33 (active); and `Cc1ccc(S(=O)(=O)c2c(COC(=O)c3cccc(Cl)c3)c(-c3ccccc3)nn2C)cc1`, with “inactive”; and `Nc1c(-c2ccccc2)nnn1Cc1ccccc1`, with “inactive”.
The same measure for `COC(=O)c1cn(CC(=O)NCc2cccs2)c2ccccc12`: “inactive”; for `COc1cc(/C=N/NC(=O)c2ccc(N3CCCC3=O)cc2)ccc1O`: “inactive”.
On to `COc1cccc(CC2(CO)CCCN(Cc3ccc(OC(F)F)cc3)C2)c1` (centres undefined), for which the B-score result was “inactive”.
The same measure for `CCCn1nc(Oc2nc(NC(C)C)nc(N(C)C)n2)ccc1=O`: “inactive”; for `CC(C)(C)n1nnnc1C(c1cccs1)N(Cc1cccnc1)CC1CCCO1` (centres undefined): “inactive”.
